Data on 38 molecules can be found in the supplement of paper PMC9948646.

SMILES strings stand for the structures.

This test concerns gramicidin D channels in DC22:1PC lipid vesicles (bilayer-modifying potency). Put plainly: initial Tl+ fluorescence quench rate relative to no-drug control (NormRate, gramicidin monomer-dimer shift) (ratio (fold of control)); higher = stronger bilayer-modifying effect (equilibrium shifted toward conducting dimers), active = 1.5 or more. To be noted: 10 µM; lipid concentration 50 µM; temperature: 25 °C. As for the experimental part:
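Stopped-flow fluorescence quench assay: ANTS-loaded DC22:1PC large unilamellar vesicles doped with gramicidin D (1:2000), 50 µM lipid, equilibrated 10 min with 10 µM drug (0.1% DMSO), mixed with Tl+ quench buffer at 25°C. Initial quench rate (Tl+ influx) was fitted with a modified stretched exponential and normalised to the no-drug control rate (NormRate); duplicates from two independent LUV preparations (triplicates for 7 drugs).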
Regarding `COC(=O)c1cccc2oc(-c3cccc(OC)c3NC(=O)c3cc(-c4ccccc4)on3)nc12`, the “initial Tl+ fluorescence quench rate” value was 1.76 (active).

Turning to `CN1CCCN([C@H](c2ccccc2)c2ccc(Cl)cc2)CC1`, the “initial Tl+ fluorescence quench rate” value is 1.43 (inactive).

In the case of `COc1ccc(-c2nnc3ccc(-c4cccc(C(C)C)c4)cn23)cc1OC`, the “initial Tl+ fluorescence quench rate” value is 2.38 (active).

Turning to `O=[N+]([O-])c1cn2c(n1)OC[C@@H](OCc1ccc(OC(F)(F)F)cc1)C2`, the “initial Tl+ fluorescence quench rate” value was 1.38 (inactive).

In the case of `O=C(Nc1ccccc1-c1nc2c(C(=O)O)cccc2o1)c1ccccc1`, the “initial Tl+ fluorescence quench rate” value was 1.34 (inactive).

Take `Cc1ccc(Oc2ccc(NC(=O)CNc3ccccc3N3CCCC3=O)cc2)cc1`: the “initial Tl+ fluorescence quench rate” value is 4.66 (active).

Regarding `COc1ccc(O[C@H](C)C(=O)Nc2ccc(Cl)cc2C)cc1`, the “initial Tl+ fluorescence quench rate” value was 1.05 (inactive).

Consider `Clc1ccc(CCNc2cc(-c3ccccc3)nc3ncnn23)cc1`, for which the “initial Tl+ fluorescence quench rate” value was 1.3 (inactive).

`COc1cc(C2=NCCN2)ccc1-c1cn(-c2cccc(C3=NCCN3)c2)nn1`: the “initial Tl+ fluorescence quench rate” value is 1.01 (inactive).

In the case of `COc1ccc(-c2cnc3ccc(NCc4ccc(S(N)(=O)=O)cc4)nn23)cn1`, the “initial Tl+ fluorescence quench rate” value was 1.24 (inactive).

In the case of `NC[C@@H](c1cccs1)S(=O)(=O)c1ccccc1`, the “initial Tl+ fluorescence quench rate” value is 1.36 (inactive).

On to `CCN(CC)CCCCCCNc1cc(OC)cc2c(C)ccnc12`, for which the “initial Tl+ fluorescence quench rate” value is 1.45 (inactive).

With `O=C(N[C@H]1CCN(c2ccnc3ccccc23)C1)c1cccc(C(F)(F)F)c1`, the “initial Tl+ fluorescence quench rate” value is 1.27 (inactive).

Consider `O=C(Nc1ccc(N2CCNCC2)nc1)c1oc(-c2ccccc2)nc1C(F)(F)F`, for which the “initial Tl+ fluorescence quench rate” value is 1.47 (inactive).

On to `Cc1ccc(-c2nc(CN(Cc3ccccn3)C(C)C)cs2)o1`, for which the “initial Tl+ fluorescence quench rate” value was 1.21 (inactive).

Consider `COc1ccc(S(=O)(=O)Nc2ccc(CN3CCN(C(=O)c4cccc(C#N)c4)CC3)cc2)cc1`, for which the “initial Tl+ fluorescence quench rate” value was 1.41 (inactive).

With `Cc1cc(C)c2cc(C(=O)NC3CCCCCCC3)[nH]c2c1`, the “initial Tl+ fluorescence quench rate” value is 1.78 (active).

Take `Cc1nnc(NC(=O)c2cn(-c3ccccc3)nc2-c2ccccc2C)o1`: the “initial Tl+ fluorescence quench rate” value was 1.02 (inactive).

For `C[C@H]1c2cccc(O)c2C(=O)C2=C(O)[C@]3(O)C(=O)C(C(N)=O)=C(O)[C@@H](N(C)C)[C@@H]3[C@@H](O)[C@@H]21`, the “initial Tl+ fluorescence quench rate” value was 1.02 (inactive).

As for `CC(C)(C)n1nc(Cc2cccc3ccccc23)c2c(N)ncnc21`, the “initial Tl+ fluorescence quench rate” value is 2.86 (active).

In the case of `Cc1ccccc1CN1CCC(O)(c2ccc(Cl)c(C(F)(F)F)c2)CC1`, the “initial Tl+ fluorescence quench rate” value is 1.14 (inactive).

Turning to `O=C(NC1CC1)c1ccc(N2CCOc3ccc(Cl)cc32)s1`, the “initial Tl+ fluorescence quench rate” value was 3.52 (active).

`CNC(=O)c1cc(S(=O)(=O)N2CCN(c3ccccn3)CC2)cs1`: the “initial Tl+ fluorescence quench rate” value was 1.07 (inactive).

As for `COC(=O)c1c(NC(=O)c2cc3ccccc3oc2=O)sc2c1CCN(Cc1ccccc1)C2`, the “initial Tl+ fluorescence quench rate” value is 1.04 (inactive).

Turning to `O=C(NCCc1ccn(-c2ccccc2)n1)C1CCCCC1`, the “initial Tl+ fluorescence quench rate” value was 1.05 (inactive).

Take `O=C1[C@@H](Oc2ccccc2)[C@@H](c2ccc(Cl)cc2)N1CCn1cnc2c(NCc3ccccc3)ncnc21`: the “initial Tl+ fluorescence quench rate” value is 2.02 (active).

For `Nc1nc2ccc(-c3cncc(Oc4ccc(F)cc4)c3)cc2[nH]1`, the “initial Tl+ fluorescence quench rate” value was 1.85 (active).

Regarding `C[C@@H]1[C@H](O)[C@@H](C)/C=C/C=C/C=C/C=C/C=C/C=C/C=C/[C@H](O[C@@H]2O[C@H](C)[C@@H](O)[C@H](N)[C@@H]2O)C[C@@H]2O[C@](O)(C[C@@H](O)C[C@@H](O)[C@H](O)CC[C@@H](O)C[C@@H](O)CC(=O)O[C@H]1C)C[C@H](O)[C@H]2C(=O)O`, the “initial Tl+ fluorescence quench rate” value is 1.03 (inactive).

As to `OCc1ccc(-c2cncc(Nc3cccc(Cl)c3)c2)cc1`, the “initial Tl+ fluorescence quench rate” value was 2.64 (active).

As for `COc1ccc(C2=NN(C3CCCCCC3)C(=O)[C@@H]3CC=CC[C@H]23)cc1OCCCCOc1ccc(-c2nn[nH]n2)cc1`, the “initial Tl+ fluorescence quench rate” value was 8.03 (active).

In the case of `Cc1cc2nc(NC(=O)C(C)(C)C)nc(Cl)c2n1Cc1ccc(Cl)cc1`, the “initial Tl+ fluorescence quench rate” value is 1.77 (active).

Consider `Nc1ccc2ncnc(Nc3ccc(OCc4cccc(F)c4)c(Cl)c3)c2c1`, for which the “initial Tl+ fluorescence quench rate” value is 2.58 (active).

Take `CC[C@H](Sc1nc2ccccc2o1)C(=O)Nc1nnc(C)s1`: the “initial Tl+ fluorescence quench rate” value was 1.3 (inactive).

In the case of `COc1ccccc1[C@H](C)NCC(=O)Nc1cc(C(F)(F)F)ccc1Cl`, the “initial Tl+ fluorescence quench rate” value is 1.17 (inactive).

As to `c1ccc(Oc2ccc(-c3cc(N4CCNCC4)[nH]n3)cc2)cc1`, the “initial Tl+ fluorescence quench rate” value was 1.44 (inactive).

As for `CN1CCN(S(=O)(=O)c2ccc(-c3ccc4c(Nc5ccc6nn[nH]c6c5)ccnc4c3)cc2)CC1`, the “initial Tl+ fluorescence quench rate” value is 1.28 (inactive).

As for `Cc1cccc(NC(=O)c2cc(S(=O)(=O)N(C)c3ccc(F)cc3)ccc2Cl)n1`, the “initial Tl+ fluorescence quench rate” value was 1.5 (active).

Regarding `COc1ccc2nc(C)cc(OCC(=O)Nc3ccccc3OC)c2c1`, the “initial Tl+ fluorescence quench rate” value was 1.11 (inactive).
